# Experimental data from article PMC4336329 (PLoS ONE, 2015).
# Out of some 310,000 compounds screened, about 14,000 (4.5%) showed an effect of 50% or more. Effects have a minus sign here. Many of the other results were omitted from the sample, so strong results are more common in it than they were.
# Target: human ether-à-go-go-related gene (hERG) potassium channel (human, UniProt Q12809)
# Assay: primary screen, population patch clamp on CHO cells stably expressing hERG; higher = less effect of the substance
# 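Note: peak tail current of the secondary pulse compared with the same well before compound.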
# Chain of human ether-à-go-go-related gene (hERG) potassium channel (Q12809 whole entry, looked up): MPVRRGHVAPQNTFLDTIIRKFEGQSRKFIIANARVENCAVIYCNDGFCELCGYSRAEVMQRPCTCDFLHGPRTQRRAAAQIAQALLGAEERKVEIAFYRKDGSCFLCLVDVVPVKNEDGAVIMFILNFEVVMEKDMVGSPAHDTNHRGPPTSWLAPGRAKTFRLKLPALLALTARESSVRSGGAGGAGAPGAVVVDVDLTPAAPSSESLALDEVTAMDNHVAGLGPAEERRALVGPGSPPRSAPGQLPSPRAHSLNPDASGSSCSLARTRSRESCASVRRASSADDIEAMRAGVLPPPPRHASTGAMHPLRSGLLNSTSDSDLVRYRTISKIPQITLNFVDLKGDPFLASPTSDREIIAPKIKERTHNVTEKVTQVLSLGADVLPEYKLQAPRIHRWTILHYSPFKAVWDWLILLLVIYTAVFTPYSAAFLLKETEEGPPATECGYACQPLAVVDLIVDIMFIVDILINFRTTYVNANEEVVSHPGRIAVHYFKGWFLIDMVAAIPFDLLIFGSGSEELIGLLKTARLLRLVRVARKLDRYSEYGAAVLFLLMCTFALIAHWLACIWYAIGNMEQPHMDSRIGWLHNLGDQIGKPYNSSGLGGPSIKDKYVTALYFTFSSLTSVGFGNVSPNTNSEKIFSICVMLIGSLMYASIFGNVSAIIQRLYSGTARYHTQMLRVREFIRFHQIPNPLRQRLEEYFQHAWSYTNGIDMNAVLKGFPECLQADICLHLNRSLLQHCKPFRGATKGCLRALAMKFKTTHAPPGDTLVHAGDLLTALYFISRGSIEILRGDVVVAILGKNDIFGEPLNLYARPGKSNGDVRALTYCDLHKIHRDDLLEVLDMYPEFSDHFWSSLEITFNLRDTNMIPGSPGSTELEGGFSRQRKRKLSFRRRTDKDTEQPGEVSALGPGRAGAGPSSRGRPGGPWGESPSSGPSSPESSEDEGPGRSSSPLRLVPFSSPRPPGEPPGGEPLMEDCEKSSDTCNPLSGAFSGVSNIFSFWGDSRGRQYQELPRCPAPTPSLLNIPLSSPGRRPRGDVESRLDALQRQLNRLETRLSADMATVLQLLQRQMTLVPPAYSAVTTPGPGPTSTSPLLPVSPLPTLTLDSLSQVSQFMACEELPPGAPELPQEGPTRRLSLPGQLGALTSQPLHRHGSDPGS
row,SMILES,"hERG current change (%, negative = inhibition) at 10uM [%]"
1,COc1ccc(C2=NOC(C(=O)N3CCOCC3)C2)cc1OC (stereo not drawn),11.6
2,CC1=CCC(C(=O)O)C(C(=O)Nc2ccc(-c3nc4ccc(C)cc4s3)cc2)C1 (stereo not drawn),7.8
3,CCCCCCCNC(=O)C1(CC2CC(c3cccc(Br)c3)=NO2)CCN(C(=O)CCCCCBr)CC1 (stereo not drawn),-82.7
4,O=C1CCN(Cc2ccccc2)CCN1[C@H](COc1ccccc1)c1ccccc1,-57.9
5,O=C1C=C(/C=C/c2ccccc2)C[C@@H](c2ccc3c(c2)OCO3)C1,20
6,O=C(c1cc(COc2c(F)cccc2F)on1)N1CCC(c2ccccc2F)C1 (stereo not drawn),20.4
7,O=C(OC(C(=O)NCc1ccc2c(c1)OCO2)c1ccccc1F)c1ccco1 (stereo not drawn),-31.1
8,Cc1ccc(S(=O)(=O)CC(=O)N2CCN(c3ccc(F)cc3)CC2)cc1,-51.5
9,CC(NC(=O)NC1CCCCC1)C(c1cccs1)N1CCN(C)CC1 (stereo not drawn),-8.03
10,Cc1nc(S(=O)(=O)Cc2ccccc2Cl)nc2c1CCC2,24.1
11,CN(CCC#N)C(=O)COC(=O)c1ccc2c(=O)n3c(nc2c1)CCC3,35
12,O=C1CC2(CCCCCC2)Oc2ccc(Cl)cc21,9.01
13,CCOc1ccc(/C=N/OCC(=O)NCc2ccco2)cc1,-12.9
14,Cc1nn(C(=O)c2cccc([N+](=O)[O-])c2)c(C)c1Sc1ccccc1,7.61
15,COc1ccc(NS(=O)(=O)c2ccc(-c3cnc(C4CC4)o3)cc2)cc1OC,14.6
16,COc1ccc(CCNC(=O)CCn2c(=O)c3ccccc3n(CC(=O)NCC3CCCO3)c2=O)cc1OC (stereo not drawn),8.86
17,Cl.O=S(=O)(c1cccs1)N1CCN(C/C=C/c2ccccc2)CC1,-49.3
18,CN1CCN(c2ccc(-c3cccc(NC(=O)COc4ccc(Cl)cc4Cl)c3)nn2)CC1,6.83
19,CC(=O)OCCNc1cc(Sc2nc3ccccc3[nH]2)c2nonc2c1[N+](=O)[O-],-12.1

row,SMILES,"hERG current change (%, negative = inhibition) at 10uM [%]"
1,Cc1ccccc1N1CC(C(=O)O)CC1=O (stereo not drawn),14.1
2,COc1ccc(Cl)cc1NC(=O)COC(=O)c1c(-c2ccccc2)noc1C,-2.53
3,O=C1CC(N2CCC(n3c(=O)[nH]c4ccccc43)CC2)C(=O)N1Cc1ccccc1 (stereo not drawn),-21.4
4,CC1(C)Cc2c(cnn2-c2ccc(F)cc2)C(NC(=O)CCC(F)(F)F)C1 (stereo not drawn),-42.8
5,C=C(C)[C@@H]1CC=C(CN2CCC(N3CCC(C(=O)N4CCCC4)CC3)CC2)CC1,-82.2
6,CCc1ccc(OCC(=O)NNC(=O)c2cnccn2)c(Br)c1,-5.95
7,O=C(CN1CCOCC1)Nc1ccc2c(c1)OCCO2.O=C(O)C(=O)O,15
8,Cc1cc(C)c2nc(N(CCCN(C)C)C(=O)c3ccc(S(=O)(=O)N4CC(C)OC(C)C4)cc3)sc2c1.Cl (stereo not drawn),-33.7
9,CC(=O)c1sc2nc(=O)c(C)nn2c1C,-0.703
10,CC(C)Cn1c(N)c(C(=O)COC(=O)[C@@H]2CCCN2C(=O)c2cccs2)c(=O)n(C)c1=O,-8.74
11,CC1(C)CC(=O)c2cc(OCC(=O)NCCN3CCOCC3)ccc2O1,22.7
12,Cc1ccc(NC(=O)C(C)Sc2nnc(-c3cccnc3)o2)cc1 (stereo not drawn),11.9
13,Cn1c(C(=O)NCCN2CCOCC2)cc2c(=O)n3ccccc3nc21,10
14,COc1cccc(C(=O)NCCS(=O)(=O)NCc2ccc(Cl)cc2)c1,-36.5
15,COc1ccc(CNC(=O)[C@@H]2CC=C[C@@H]3CCN(Cc4ccc(Cl)c(Cl)c4)C(=O)[C@@H]32)cc1,-8.85
16,CCOC(=O)c1cn2nc(Oc3cccc(C(F)(F)F)c3)ccc2n1,-6.27
17,COc1ccc(-c2nc3ccccc3c(C(=O)Nc3ccc(S(=O)(=O)Nc4cc(C)on4)cc3)c2C)cc1,-7.09
18,COc1ccc(N(Cc2ccccc2)S(=O)(=O)c2cc(C(=O)O)ccc2Cl)cc1,5.3
19,O=C(Nc1ccccc1Oc1cccnc1)C1CCCN(Cc2cccc(Cl)c2)C1 (stereo not drawn),-30.2

row,SMILES,"hERG current change (%, negative = inhibition) at 10uM [%]"
1,COc1ccccc1N1CCN(C/C=C/c2ccc(N(C)C)cc2)CC1,-53.9
2,CN1CCN(CC(=O)NN(Cc2ccccc2)c2ccccc2)CC1.O=C(O)C(=O)O,-14.2
3,Cc1cnc(C)c(N2CCN(C(=O)C3CCC(=O)N(CCc4cccc(F)c4)C3)CC2)n1 (stereo not drawn),-53.9
4,O=c1c2ccccc2[nH]c(=S)n1CCCn1ccnc1,-0.744
5,C[C@@H]1CC[C@H]2[C@@H](C)C(=O)O[C@@H]3O[C@@]4(C)CC[C@@H]1[C@]32OO4,0.204
6,CCN1C(=NCCc2cccnc2)N[C@@H](c2ccccc2)C(C(=O)OC)=C1C,-51.2
7,CCCn1c(N)c(N(CCOC)C(=O)c2ccc(N(C)S(=O)(=O)c3ccc(C)cc3)cc2)c(=O)[nH]c1=O,7.32
8,CSc1ccccc1C(=O)N1CCN(c2ccc(F)cc2)CC1,-17.5
9,Cc1cc(Br)ccc1OCCN1CCCC1.O=C(O)C(=O)O,-36.8
10,CC(C)CCOC(=O)C[N+](C)(C)CCOC1CC2CCC1(C)C2(C)C.[Cl-] (stereo not drawn),-16.3
11,C=C(C)[C@@H]1CC=C(CN2CCC(CCOC)(C(=O)OCC)CC2)CC1,-64.7
12,CCCc1cc(NCc2ccccn2)n2nc(C)c(-c3ccccc3)c2n1,4.77
13,CCN1CCN(c2nc3ccccc3n3cnnc23)CC1,-14.8
14,CCc1ccccc1OC[C@@H](O)CN[C@H]1CCCc2ccccc21.O=C(O)C(=O)O,-24.7
15,COc1ccc(Cn2c(SC)nc3ccccc32)cc1[N+](=O)[O-],13.9
16,COc1ccc(C(=O)/C=C/c2cn(CC(O)CN3CCOCC3)c3ccccc23)cc1 (stereo not drawn),3.55
17,O=C(Nc1cccc(S(=O)(=O)N2CCOCC2)c1)c1ccc2ccccc2n1,-1.59
18,O=C(Nc1ccc2c(c1)CCC2)Nc1ccccc1F,-61.6
19,O=C(CN1CCN(c2ccccn2)CC1)Nc1ccccc1,-9.4
